# Reference: PubChem BioAssay
# Activity calls are given as the source filed them.
# Experiments:
# [1] = E. coli DRC41 culture turbidity changes, primary screen, E. coli filamentation inducer project, strain DRC41, OD650, 48 h (AID 1152);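 also: E. coli MC1000 strain DRC41 lacking acrAB efflux pump and sulA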; conditions: E. coli DRC41 (acrAB sulA), higher = more signal, called active from +8 up or from −8 down
# [2] = small-molecule binders of probe aLefty1, primary screen, biochemical, small-molecule microarray, 635/667 nm fluorescence (AID 1153); conditions: higher = more signal;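 also: score merges spot fluorescence with signal-to-noise ratio from the scanned slide images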
# [3] = PSAC antagonists in infected red cells, primary screen, cell-based, P. falciparum Indochina, OD700, 1 h (AID 1154); conditions: P. falciparum Indochina infected RBC osmotic lysis, higher = more signal, called active from +8 up or from −8 down
# [4] = PSAC antagonists in infected red cells, primary screen, cell-based, P. falciparum Indochina, OD700, 2 h (AID 1155);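 also: lysis reports solute entry through the parasite surface anion channel PSAC; channel blockers reduce lysis of infected cells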; conditions: P. falciparum Indochina infected erythrocytes, osmotic lysis OD700; higher = more signal, called active from +8 up or from −8 down
# [5] = osmotic lysis modulators in infected erythrocytes, primary screen, PSAC antagonist project, cell-based, P. falciparum Indochina, OD700, 3 h (AID 1156); conditions: higher = more signal, called active from +8 up or from −8 down
# [6] = PSAC antagonists in infected red cells, primary screen, cell-based, P. falciparum Indochina, OD700, 18 h (AID 1157); conditions: P. falciparum Indochina infected erythrocytes, osmotic lysis OD700, 18 h; higher = more signal, called active from +8 up or from −8 down
# [7] = modulators of S6 phosphorylation in cells, primary screen, cell-based, A549, cytoblot, luminescence, serum-stimulated (AID 1158); conditions: A549 phospho-S6 cytoblot, 5 h, higher = more signal;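 also: serum-stimulated A549 lung adenocarcinoma cells; signal is phosphorylated S6 detected by cytoblot immunostaining with HRP secondary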
# [8] = biological target: NADPH oxidase 2 (Homo sapiens) (UniProt P04839); assay: NOX2-dependent H2O2 signal modulators, primary screen, NOX inhibitor project, cell-based, HEK293-NOX2, PMA-stimulated, Amplex Red fluorescence (AID 1159); conditions: 45 min, higher = more signal, called active from +8 up or from −8 down; also: test concentration not given here
# [9] = biological target: NADPH oxidase 4 (Homo sapiens) (UniProt Q9NPH5); assay: NOX4-dependent H2O2 signal modulators, primary screen, NOX inhibitor project, cell-based, HEK293-NOX4, tetracycline-induced, Amplex Red fluorescence (AID 1160); conditions: 45 min, higher = more signal, called active from +8 up or from −8 down
# [10] = biological target: NADPH oxidase 5 (Homo sapiens) (UniProt Q96PH1); assay: NOX5-dependent H2O2 signal modulators, primary screen, NOX inhibitor project, cell-based, HEK293-NOX5, Amplex Red fluorescence (AID 1161); conditions: HEK293-NOX5, ionomycin, 45 min, higher = more signal
# [11] = A549 cell viability effects, profiling panel, calcein-AM fluorescence, 48 h, basal (AID 1162); conditions: higher = more signal; also: test concentration not given here
# [12] = adipocyte viability effects, profiling panel, cell-based, 3T3-L1 adipocytes, calcein-AM fluorescence, 48 h, basal (AID 1163); conditions: 3T3-L1 adipocytes viability, higher = more signal; also: test concentration not given here
# [13] = HepG2 cell viability effects, profiling panel, calcein-AM fluorescence, 48 h, basal (AID 1164); conditions: higher = more signal; also: test concentration not given here
# [14] = MM1S cell viability effects, profiling panel, calcein-AM fluorescence, 48 h, basal (AID 1165); conditions: higher = more signal;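 also: viability of MM1S multiple myeloma cells under basal unstimulated conditions; test concentration not given here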
# [15] = basal RPMI8226 viability, no added stimulus, profiling panel, cell-based, calcein-AM fluorescence, 48 h, PK04 Diversity Set (AID 1166); conditions: RPMI8226 myeloma viability, higher = more signal;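 also: cells grown under basal conditions without added stimulus; test concentration not given here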
# [16] = basal HepG2 mitochondrial membrane potential changes, profiling panel, cell-based, JC-1 fluorescence, 24 h, 100 nL compound (AID 1167); conditions: higher = more signal; also: test concentration not given here
# [17] = basal 3T3-L1 adipocyte mitochondrial potential changes, profiling panel, cell-based, JC-1 fluorescence, 3T3-L1 adipocytes, 24 h, 100 nL compound (AID 1168); conditions: JC-1 mitochondrial fluorescence, higher = more signal, called active from +8 up or from −8 down; also: test concentration not given here
# [18] = basal RPMI8226 mitochondrial membrane potential changes, profiling panel, cell-based, JC-1 fluorescence, 24 h, 100 nL compound (AID 1169); conditions: RPMI8226 myeloma, JC-1 mitochondrial potential fluorescence, higher = more signal; also: test concentration not given here
# [19] = basal MM1S mitochondrial membrane potential changes, profiling panel, cell-based, JC-1 fluorescence, 24 h, 100 nL compound (AID 1170); conditions: higher = more signal; also: test concentration not given here
# [20] = A549 lung cancer cell viability effects, profiling panel, resazurin fluorescence, 24 h, PK04 Diversity Set (AID 1171); conditions: higher = more signal, called active from +8 up or from −8 down; also: test concentration not given here
# Sequence of NADPH oxidase 2 (Homo sapiens) (P04839 whole entry, looked up): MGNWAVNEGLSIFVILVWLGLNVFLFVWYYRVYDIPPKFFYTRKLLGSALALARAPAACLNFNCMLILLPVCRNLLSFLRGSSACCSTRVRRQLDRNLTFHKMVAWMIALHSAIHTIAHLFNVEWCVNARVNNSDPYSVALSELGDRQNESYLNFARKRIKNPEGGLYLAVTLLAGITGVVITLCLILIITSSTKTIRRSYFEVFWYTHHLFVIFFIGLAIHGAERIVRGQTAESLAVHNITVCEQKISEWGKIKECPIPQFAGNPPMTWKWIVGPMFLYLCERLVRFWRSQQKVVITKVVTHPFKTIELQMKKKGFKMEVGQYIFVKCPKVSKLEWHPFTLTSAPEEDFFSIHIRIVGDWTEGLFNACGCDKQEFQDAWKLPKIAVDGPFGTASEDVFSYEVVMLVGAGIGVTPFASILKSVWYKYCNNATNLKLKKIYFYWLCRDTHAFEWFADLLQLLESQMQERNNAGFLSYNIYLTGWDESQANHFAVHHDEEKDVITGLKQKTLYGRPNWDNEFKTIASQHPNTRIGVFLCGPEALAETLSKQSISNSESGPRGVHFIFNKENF
# Sequence of NADPH oxidase 4 (Homo sapiens) (Q9NPH5 whole entry, looked up): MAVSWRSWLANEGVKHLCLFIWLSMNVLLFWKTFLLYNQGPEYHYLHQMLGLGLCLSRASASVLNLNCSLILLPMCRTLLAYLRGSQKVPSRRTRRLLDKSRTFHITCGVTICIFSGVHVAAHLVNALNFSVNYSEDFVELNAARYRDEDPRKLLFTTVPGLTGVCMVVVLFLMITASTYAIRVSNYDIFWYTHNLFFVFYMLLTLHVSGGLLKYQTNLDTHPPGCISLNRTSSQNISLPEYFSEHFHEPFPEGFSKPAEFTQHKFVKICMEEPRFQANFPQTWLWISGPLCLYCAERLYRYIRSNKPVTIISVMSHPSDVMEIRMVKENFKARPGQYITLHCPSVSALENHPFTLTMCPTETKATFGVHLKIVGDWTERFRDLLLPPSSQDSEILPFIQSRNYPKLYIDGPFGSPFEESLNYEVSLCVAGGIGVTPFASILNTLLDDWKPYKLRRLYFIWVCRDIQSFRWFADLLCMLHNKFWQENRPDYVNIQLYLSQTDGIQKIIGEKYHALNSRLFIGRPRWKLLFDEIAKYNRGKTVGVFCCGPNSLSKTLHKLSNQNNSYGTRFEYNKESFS
# Sequence of NADPH oxidase 5 (Homo sapiens) (Q96PH1 whole entry, looked up): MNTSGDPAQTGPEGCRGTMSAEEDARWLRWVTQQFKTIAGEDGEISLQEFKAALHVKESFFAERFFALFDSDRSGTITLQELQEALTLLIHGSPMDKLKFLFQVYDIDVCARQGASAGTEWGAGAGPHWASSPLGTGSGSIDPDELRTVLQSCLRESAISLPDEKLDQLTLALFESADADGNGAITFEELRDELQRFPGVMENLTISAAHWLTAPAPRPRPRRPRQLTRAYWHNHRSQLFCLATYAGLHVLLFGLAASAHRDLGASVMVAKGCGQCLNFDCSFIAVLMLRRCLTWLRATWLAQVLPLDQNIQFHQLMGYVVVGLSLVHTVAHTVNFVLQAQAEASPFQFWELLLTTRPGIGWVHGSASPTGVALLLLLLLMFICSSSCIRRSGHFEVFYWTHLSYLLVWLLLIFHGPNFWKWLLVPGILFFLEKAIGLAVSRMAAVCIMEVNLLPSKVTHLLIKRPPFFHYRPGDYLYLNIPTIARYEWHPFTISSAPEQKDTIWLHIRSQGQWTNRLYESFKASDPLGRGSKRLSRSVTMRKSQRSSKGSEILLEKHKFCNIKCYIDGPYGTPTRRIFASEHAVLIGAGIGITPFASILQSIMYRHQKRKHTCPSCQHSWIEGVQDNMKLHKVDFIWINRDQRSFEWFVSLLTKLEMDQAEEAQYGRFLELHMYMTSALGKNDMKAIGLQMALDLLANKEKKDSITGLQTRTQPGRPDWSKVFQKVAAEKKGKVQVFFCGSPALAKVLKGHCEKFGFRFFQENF
SMILES,z-score [1],composite z-score [2],z-score [3],z-score [4],z-score [5],z-score [6],z-score [7],z-score [8],z-score [9],z-score [10],z-score [11],z-score [12],z-score [13],z-score [14],z-score [15],z-score [16],z-score [17],z-score [18],z-score [19],z-score [20]
COCCCNC(=O)[C@@H]1c2ccccc2C(=O)N(Cc2cc(C(F)(F)F)cc(C(F)(F)F)c2)[C@H]1c1ccc(CO)cc1,0.144 (inactive),1.24,1.58 (inactive),-0.0915 (inactive),0.532 (inactive),0.254 (inactive),-0.348,0.175 (inactive),0.414 (inactive),1.54,0.301,-0.458,0.519,0.514,-1.74,0.983,0.385 (inactive),-0.992,0.636,-0.266 (inactive)
C=CCC(OC(C)=O)[C@@H]1[C@@H](N(Cc2cccc3ccccc23)C(=O)c2ccc(C)cc2)c2cc(OCCCO)ccc2N1C(=O)c1ccc2ccccc2n1 (stereo not given in full),2.18 (inactive),0.0009,1.83 (inactive),-0.623 (inactive),-1.16 (inactive),-1.37 (inactive),1.62,-0.604 (inactive),0.807 (inactive),2.44,0.375,0.694,1.14,0.823,-0.473,2.11,0.199 (inactive),0.187,-1.25,0.34 (inactive)
COc1ccc(C#Cc2ccc3c(c2)[C@]2(C(=O)N3)[C@H](C(=O)Nc3nc4ccccc4s3)[C@H]3C(=O)O[C@H](c4ccccc4)[C@H](c4ccccc4)N3[C@@H]2c2ccc(OCCO)cc2)cc1,-0.368 (inactive),-0.0186,2.85 (inactive),1.41 (inactive),-0.521 (inactive),0.81 (inactive),0.13,0.578 (inactive),0.0813 (inactive),-1.04,-0.255,0.183,0.044,-2.63,-0.988,-3.48,-1.95 (inactive),-1.21,-2.1,0.135 (inactive)
C/C=C/CN(C(=O)C#Cc1ccccc1)[C@H](CO[Si](C)(C)C(C)(C)C)c1ccccc1,2.64 (inactive),-0.324,0.567 (inactive),-0.912 (inactive),-0.509 (inactive),-1.83 (inactive),1.52,0.405 (inactive),0.123 (inactive),-0.373,-0.21,1.45,-0.488,-2.38,-3.4,2.31,1.37 (inactive),-0.522,-0.0851,0.365 (inactive)
O=C1c2ccccc2[C@](Cc2ccccc2I)(C(=O)O)[C@H](c2ccc(CO)cc2)N1Cc1ccccc1,0.848 (inactive),0.223,4.42 (inactive),-0.579 (inactive),-0.144 (inactive),-0.656 (inactive),1.25,0.516 (inactive),0.148 (inactive),1.71,1.48,0.431,1.04,0.295,-1.66,0.275,0.0449 (inactive),-0.601,-0.349,-1.45 (inactive)
